This note sets out measurements from PubChem BioAssay AID463173 (ICCB-Longwood Screening Facility, Harvard Medical School, 2010).

SMILES strings stand for the structures. About 1,700 (3.3%) of roughly 52,000 compounds were called active. Rule as the data show it: active = survival mostly below about 52% (no sharp cut-off); inactive = mostly above about 56%. Many of the other results were omitted from the sample, so actives are more common in it than they were.

In the assay the test system is Wild type. Kind of assay: growth inhibition of S. aureus wild type versus tarO mutant, primary screen, teichoic acid synthesis inhibitors, RN4220, OD600 (AID 463173). Particulars: S. aureus RN4220 wild type/DeltatarO growth, OD600, 18 h, active compounds read low, screened at 18.75 µg/mL (by protocol).
On to `COc1ccc2c(c1)Cc1sc(NC(=O)c3cccc(F)c3)nc1-2`, for which the survival is 69% (inactive).
Under `COc1ccc(C(=O)Nc2ccc(-c3nnc4n3CCCCC4)cc2)cc1` stands -3% (active); under `Cc1cccc(-c2nc(Cn3c(SCc4cccc(C(F)(F)F)c4)nc4ccncc43)c(C)o2)c1`, 81% (inactive); under `CCCSc1ncc(Cl)c(C(=O)Nc2ccc(S(=O)(=O)N(C)c3ccccc3)cc2)n1`, 84% (inactive).
Regarding `CCn1cc(C(=O)NCCc2ccccc2)c(=O)c2cc(S(=O)(=O)N3CCOCC3)ccc21`, the survival is 85% (inactive).
Under `CCc1ccc(NC(=O)c2ccc3oc(=O)n(Cc4ccccc4)c3c2)cc1` stands 1% (active).
Next, `COC(=O)c1cc2oc3ccccc3c2n1Cc1nc(-c2cccc(C)c2)oc1C`: 72% (inactive).
With `CC(C)CCNc1ccc(-c2ccc(Cl)cc2)nn1`, the survival was 106% (inactive).
Next, `O=C(O)CCc1ccc(-c2ccccc2)n1Cc1ccco1`: 103% (inactive); `COc1ccc(-c2c3c(=O)n(C)c(=O)n(C)c3c3n2-c2ccccc2NC3c2ccc(OC)cc2)cc1` (stereo unspecified): 8% (active).
On to `COc1ccc(Nc2cc(C(=O)NCc3cccs3)c3ccccc3n2)cc1`, for which the survival is 145% (inactive).
With `COc1cc(NC(=O)Cc2c(C(=O)O)c(C)cn2C)cc(OC)c1`, the survival is 99% (inactive).
Under `COC(=O)c1c(C)oc2c1cc(NS(=O)(=O)c1c(C)cc(C)cc1C)c1ccccc12` stands 25% (active); under `Cn1cnnc1SCC(=O)Nc1ccc(C#N)cc1`, 71% (inactive); under `CCCCN(CCCC)CC(O)Cn1cc(/C=C/C(=O)c2ccccc2)c2ccccc21` (stereo unspecified), 18% (active).
Under `COc1cccc(CNC(=O)CCn2nc(C)c3c(C)n(-c4ccccc4)nc3c2=O)c1` stands 82% (inactive).
Under `COc1cc(NC(=O)CCc2c(C)n(C)c3cc(-c4ccccc4C)nn3c2=O)cc(OC)c1OC` stands 130% (inactive); under `CC(=O)Nc1ccc(S(=O)(=O)Nc2ccc(-c3cn4c(C)csc4n3)cc2)cc1`, 69% (inactive); under `Cc1csc2nc(COC(=O)c3cccc(NC(=O)COc4ccc(Cl)cc4)c3)cc(=O)n12`, 78% (inactive).
With `CCOC(=O)c1noc2ncn(CC(=O)Nc3ccc(C)c(F)c3)c(=O)c12`, the survival was 72% (inactive).
Under `CCC(Sc1ccc2nnc(CCNS(=O)(=O)c3ccc(OC)cc3)n2n1)C(=O)OC` (stereo unspecified) stands 84% (inactive).
Consider `Cc1ccccc1Nc1c(-c2ccncc2)nc2ccc(Cl)cn12`, for which the survival was 128% (inactive).
Next, `COc1ccccc1OCCn1c(NC(=O)c2ccc(Cl)cc2)nc2ccccc21`: 80% (inactive).
Under `COc1ccc(N2CCN(C(=O)CCn3nc(C)c(S(=O)(=O)N4CCCC4)c3C)CC2)cc1` stands 80% (inactive).
Under `COc1cccc(CSc2nnc(-c3ccc(F)cc3)o2)c1` stands 113% (inactive).
`N#Cc1c(-n2ncnc2-c2ccccc2Cl)sc2c1CCCCC2`: the survival was 38% (inactive).
Next, `CCCS(=O)(=O)NCCc1sc2nc(-c3ccc(F)cc3)nn2c1C`: 60% (inactive); `CCOc1ccc(C(=O)c2c(N)c(-c3nc(-c4ccc(OCC)cc4)cs3)c3ccccn23)cc1`: 103% (inactive).
Consider `O=[N+]([O-])c1ccc(S(=O)(=O)N2CCn3cccc3C2c2ccccc2F)cc1` (stereo unspecified), for which the survival was 132% (inactive).
As to `CCC(=O)N1c2ccc(S(=O)(=O)CCC(=O)Nc3ccc(Br)c(C)c3)cc2CC1C` (stereo unspecified), the survival was 87% (inactive).
Turning to `O=C(Cn1ncn2nc(-c3cccs3)cc2c1=O)NCc1ccccc1Cl`, the survival was 94% (inactive).
Next, `CC(NC(=O)c1cc(-c2ccc(Cl)cc2)on1)c1ccccc1` (stereo unspecified): 140% (inactive); `COc1ccc(CCC(=O)NCCc2csc(-c3ccc(C(F)(F)F)cc3)n2)cc1`: 80% (inactive); `Cc1c(C(N)=O)sc2ncn(Cc3ccccc3)c(=O)c12`: 112% (inactive).
Next, `CN1C(C(=O)NC(C)(C)C)=CC(c2ccc3c(c2)OCO3)=NS1(=O)=O`: 84% (inactive).
On to `CCCCCS(=O)(=O)c1oc(-c2cccs2)nc1S(=O)(=O)c1ccc(C)cc1`, for which the survival is 11% (active).
Next, `Cc1ccc(Sc2c(C)nn(-c3ccccc3)c2OC(=O)C(C)(C)C)cc1`: -6% (active); `COc1cc(C(=O)N(CCCN(C)C)c2nc3c(OC)cccc3s2)cc(OC)c1OC`: 124% (inactive); `Cc1ccc(-c2nn(CCC(N)=O)c(=O)c3ccccc23)cc1`: 65% (inactive).
Consider `COCCCNC(=O)CSc1nc2cc3c(cc2c(=O)n1CCCC(=O)NCc1ccc(OC)cc1)OCO3`, for which the survival was 70% (inactive).
Next, `Cc1ccccc1CNC(=O)Cc1csc2ccccc12`: 94% (inactive); `CC(C)CCNC(=O)c1ccc2c(c1)N(Cc1cccc(Cl)c1)C(=O)c1ccccc1S2`: 70% (inactive).
Under `CN(C)c1ccc(-c2nnc3n(Cc4ccccc4)c(=O)c4ccccc4n23)cc1` stands 83% (inactive); under `COc1ccc(C(=O)N(Cc2cc(OC)c(OC)c(OC)c2)C2CCS(=O)(=O)C2)cc1Cl` (stereo unspecified), 86% (inactive); under `COc1cc(C2NC(=O)c3c(sc4c3CCN(C)C4)N2)ccc1OC(=O)c1ccccc1` (stereo unspecified), 80% (inactive).
`CCc1ccccc1NC(=O)Cn1c(SCc2ccc(F)cc2)nc2ccncc21`: the survival is 48% (inactive).
On to `CCCN1C(=O)CN(C2CCCCCC2)C(=O)C1c1ccc(OCC)c(OC)c1` (stereo unspecified), for which the survival is 120% (inactive).
Under `O=C(CNc1ccccc1Cl)N/N=C1\CCCc2ccccc21` stands 105% (inactive); under `COc1ccc(N2CCN(C(=O)Cc3c(C(=O)O)c(C)cn3C)CC2)cc1`, 14% (active); under `CCN(C(=O)Cn1nc(Cc2cccnc2)c2ccccc2c1=O)c1cc(C)ccc1C`, 83% (inactive).
Regarding `CCOC(=O)c1cnc2c(C)cc(C)cc2c1Nc1ccc(OCc2ccccc2)cc1`, the survival is 11% (active).
Next, `CCOCCCNC(=O)c1ccc(-c2nc(CS(=O)(=O)c3ccccc3)c(C)o2)cc1`: 87% (inactive); `COc1cc(-c2nc(-c3cccc(Cl)c3)c(-c3ccccc3)[nH]2)cc(OC)c1OC`: 143% (inactive); `COc1ccc(C(=O)Nc2ccc(-c3nnc4n3CCCCC4)cc2)cc1OC`: 65% (inactive).
Next, `COc1ccc(C2=NS(=O)(=O)N(C)C(C(=O)Nc3cc(C)ccc3O)=C2)cc1OC`: 69% (inactive); `CCCc1cc(=O)[nH]c(SCc2nc(-c3ccc(C)cc3)no2)n1`: 73% (inactive).
Under `CCCN1CCN(c2ncnc3sc(C(=O)Nc4ccc(N(CC)CC)cc4C)c(C)c23)CC1` stands 128% (inactive); under `Cc1ccc(S(=O)(=O)c2nc(-c3ccccc3)oc2N2CCN(c3ccccc3)CC2)cc1`, 86% (inactive); under `O=C(CSc1ncc2c(n1)-c1ccccc1N(Cc1ccc(F)cc1)S2(=O)=O)NCc1ccccc1`, 76% (inactive).
In the case of `O=C(Nc1cc(C(F)(F)F)ccc1Cl)c1cnn(-c2ccccc2)c1-n1cccc1`, the survival was -3% (active).
Turning to `NC(=S)N/N=C/c1ccccc1OCC(=O)O`, the survival was 96% (inactive).
Next, `Cc1ccc(-c2nc(CCNC(=O)C(=O)Nc3ccc(F)cc3F)cs2)cc1`: 63% (inactive); `Cc1cc(C)c(S(=O)(=O)N2CCN(Cc3ccc4c(c3)OCO4)CC2)cc1C`: 9% (active); `Cc1ccc(-n2c(=O)c3cccnc3n2CC(=O)Nc2ccc(Br)cc2)cc1C`: 57% (inactive).
Under `Cc1noc(C)c1S(=O)(=O)N(CC(=O)NCc1ccccc1Cl)c1ccc(C(C)C)cc1` stands 82% (inactive); under `CCc1nnc(NC(=O)c2cc(=O)c3cc(C)c(C)cc3o2)s1`, 74% (inactive); under `O=C(/C=C/c1ccco1)ON1C(=O)c2ccccc2C1=O`, 117% (inactive).
Under `Cc1ccc2c(c1)N(C(=O)Nc1cccc(C)c1C)CCO2` stands 89% (inactive); under `COc1cc(NS(=O)(=O)c2cc(Br)cc3c2N(C(C)=O)C(C)C3)cc(OC)c1` (stereo unspecified), -3% (active); under `Cc1ccc(CNC(=O)c2cc(C3CC3)nc3c2c(C)nn3-c2cccc(Cl)c2C)cc1`, 94% (inactive).
In the case of `O=C(CSc1nnc(NC(=O)Nc2ccccc2)s1)Nc1cccc(F)c1`, the survival was 75% (inactive).
Next, `CCOc1ccc(NS(=O)(=O)c2ccc3[nH]cc(C(=O)N4CCCCCC4)c(=O)c3c2)cc1`: 122% (inactive); `CCc1ccc(NC(=O)CSc2nc(C)c(C(=O)Nc3ccccc3)c(-c3ccc(OC)c(OC)c3)c2C#N)cc1`: 85% (inactive); `Cc1ccc(C)c(Cn2c(-c3cccs3)nc3ccccc32)c1`: 8% (active).
Under `CCOC(=O)c1ccc(NC(=O)CC2Nc3ccccc3NC2=O)cc1` (stereo unspecified) stands 62% (inactive); under `CCN(CC)C(=O)c1c(NC(=O)c2ccccc2F)sc2c1CCC(C(C)(C)C)C2` (stereo unspecified), -3% (active); under `CCOc1ccc(CNC(=O)Cn2nc(C)c3c(C)n(-c4ccc(C)cc4)nc3c2=O)cc1`, 78% (inactive).
Next, `O=C(c1cccs1)c1cn(CCOc2ccccc2F)c2ccccc12`: 75% (inactive).
On to `Cc1ccc2nc3c(c(Nc4ccc(C)c(C)c4)c2c1)CCC3`, for which the survival was 39% (inactive).
Under `CC(=O)NC1Sc2ccccc2N=C1c1ccccc1` (stereo unspecified) stands 112% (inactive).
Under `CCc1ccc(NC(=O)CSc2nc3c([nH]c4ccccc43)c(=O)n2-c2ccc(C)cc2)cc1` stands 159% (inactive).
Turning to `CCOC(=O)c1c(SCC(=O)Nc2nc3ccccc3s2)nc(=O)[nH]c1C`, the survival is 1% (active).
Next, `COc1ccc(NC(=O)c2oc3ccccc3c2NC(=O)Cc2coc3ccc(C)cc23)cc1`: 85% (inactive); `O=C(Nc1nc2ccccc2n1CCOc1ccccc1Cl)c1ccccc1`: 36% (inactive).
As to `Cc1ccc(C(=O)NCC(c2ccc3c(c2)OCO3)N2CCN(c3ccc(F)cc3)CC2)cc1` (stereo unspecified), the survival was 68% (inactive).
Take `O=C(CSc1n[nH]c(-c2ccc(F)cc2)n1)N1CCN(c2ccc(F)cc2)CC1`: the survival is -6% (active).
As to `COc1ccc(CNC(=O)CCC2N=C3c4ccccc4N=C(SCc4ccccc4F)N3C2=O)cc1` (stereo unspecified), the survival was 10% (active).
Under `Cc1ccc(-c2nc(S(=O)(=O)c3ccc(Cl)cc3)c(N3CCCCC3)o2)cc1` stands 5% (active).
Next, `CCCN(C(=O)c1cc2c(s1)-c1ccccc1OC2)c1ccc(C(C)C)cc1`: 5% (active); `O=C(NCc1ccccc1Cl)c1ccc(NC(=O)N2CCSc3ccccc32)cc1`: 67% (inactive); `COC(=O)c1cc(S(=O)(=O)N2CCN(c3ccc(OC)cc3)CC2)c[nH]1`: 85% (inactive).
Next, `Cc1cc(C)cc(NC(=O)CCCc2nnc3n(CC(C)C)c(=O)c4sccc4n23)c1`: 97% (inactive); `COc1ccccc1CNC(=O)CCC1N=C2c3ccccc3N=C(SCc3ccc(C)cc3)N2C1=O` (stereo unspecified): 118% (inactive); `Cc1ccc(C(=O)N2CCN(c3cccc(Cl)c3)CC2)cc1-n1c(C)nc2cccnc21`: 84% (inactive).
`O=C(CSc1ncc(S(=O)(=O)c2ccc(Cl)cc2)c(=O)[nH]1)Nc1cccc(C(F)(F)F)c1`: the survival was 78% (inactive).
Next, `COc1ccc(CNC(=O)CSc2nc(-c3ccc(OC)c(OC)c3)cc(C(F)(F)F)n2)cc1`: 83% (inactive).
